IEC-6 tox – cytotoxicity in IEC-6 intestinal epithelial cells, primary screen, cytotoxicity control for KLF5 inhibitor project, cell-based, luminescence; IEC-6 cytotoxicity, luminescence viability; inhibition, % at 5 µM; hit rate 0.78% among 290,000;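 note: 0% = plate median of test compound wells and 100% = cytotoxic reference compound wells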
BaF3 tox – parental Ba/F3 cell viability inhibition, counter-screen for JAK2V617F inhibitor project, murine pro-B, CellTiter-Glo luminescence; CellTiter-Glo ATP luminescence; inhibition, % at 5.6 µM; hit rate 1.1% among 220,000;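 active = inhibition above a per-campaign cutoff, the mean inhibition of all tested compounds plus 3 SD, cut at about 27% in these data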;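 note: 0% = DMSO wells and 100% = JAK Inhibitor I control wells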
Ba/F3 V617F tox – reduced viability of JAK2V617F-dependent Ba/F3 cells, primary screen, JAK2V617F inhibitor project, cell-based, Ba/F3 EpoR-JAK2V617F, luminescence. ATP luminescence. inhibition, % at 5.6 µM. hit rate 1.1% among 220,000. AID 1446, 2008;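 active = inhibition above the campaign mean plus 3 SD over all tested compounds, cut at about 24% in these data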;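 note: cytokine-independent growth of Ba/F3 cells driven by EpoR plus mutant JAK2; 0% = DMSO-treated cells and 100% = JAK inhibitor I control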
KLF5 inh – KLF5 expression inhibitors, primary screen, DLD-1 cells, luminescence | hit rate 0.23% among 290,000 | DLD-1 KLF5 promoter-luciferase reporter | inhibition, % at 5 µM | AID 1700, 2009;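 active = inhibition above a per-plate limit of that plate's mean compound inhibition plus 3 SD, cut at about 60% in these data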;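 note: 0% = DMSO wells and 100% = LY294002 at 200 µM; higher means less KLF5 promoter-driven luciferase light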
APP 5UTR inh – inhibitors of APP translation via 5'UTR reporter, primary screen, APP 5'UTR luciferase, SH-SY5Y cells. SH-SY5Y APP 5'UTR-luciferase reporter, luminescence. inhibition, % at 2 µM. hit rate 0.82% among 190,000. AID 1285, 2008;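 active = inhibition above a set limit, derived from the sample mean plus 3 SD, cut at about 45% in these data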
aSyn 5UTR inh – MLPCN primary screen, SNCA 5' untranslated region; alpha-synuclein 5'UTR reporter, inhibitor activity; inhibition, % (tested at 7.5 µM); hit rate 0.82% among 300,000; AID 1813, 2009; in the data active = inhibition above about 60%;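 note: H4 neuroglioblastoma cells stably carrying SNCA 5'UTR luciferase fusion; 0% = DMSO wells and 100% = positive control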
IEC-6 cytotox cf – cytotoxic compounds in IEC-6 epithelial cells, confirmation, cytotoxicity control, cell-based, luminescence; shares compounds with IEC-6 tox; IEC-6 rat intestinal epithelial viability; inhibition, % at 5 µM; hit rate 63% among 1,900; AID 1907, 2009;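 note: 0% = vehicle and 100% = reference cytotoxic drug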
Active calls of the source: *. Shown are actives, neighbours in structure and some others; about 2.2% of the full set was active somewhere. Cut-off read from the data, not from the text of the source, unless noted: active = inhibition above about 22%; inactive = the rest.

For CC(C)Cn1cc(C(=O)N2CCC3(CC2)OCCO3)c2c3ccccc3n(C)c2c1=O the results were IEC-6 tox 1.4, BaF3 tox 9.0, Ba/F3 V617F tox 4.2, KLF5 inh 1.9, APP 5UTR inh -4.6 and aSyn 5UTR inh 2.7.
`CCCCn1c(=O)c(C=Nc2cccnc2Cl)c(O)n(CCCCl)c1=O` gave IEC-6 tox -1.5, BaF3 tox 1.3, Ba/F3 V617F tox 1.1, KLF5 inh -10.5, APP 5UTR inh -1.0 and aSyn 5UTR inh -35.0.
COC(=O)C(Cc1ccc(N(CCCl)CCCl)cc1)N=Cc1ccccc1O (configuration not stated) was read as IEC-6 tox 90.4*, KLF5 inh -12.3, aSyn 5UTR inh 27.4 and IEC-6 cytotox cf 77.8*.
`CN1CCN(c2ncnc3nc[nH]c23)CC1` gave IEC-6 tox -3.3, BaF3 tox 2.4, Ba/F3 V617F tox -2.2, KLF5 inh 12.6, APP 5UTR inh 6.4 and aSyn 5UTR inh 6.2.
Screening CN(C)c1ccc(/C=C/c2cc[n+](C)c3ccccc23)cc1 returned IEC-6 tox 28.2*, BaF3 tox 82.0*, Ba/F3 V617F tox 101.0*, KLF5 inh 31.9, APP 5UTR inh -4.8 and IEC-6 cytotox cf 21.4.
For C/C1=C\[C@@H](C)C/C=C/[C@H]2[C@@H]3O[C@]3(C)[C@@H](C)[C@H]3[C@H](Cc4c[nH]c5ccccc45)NC(=O)[C@]32C(=O)/C=C/C(=O)[C@@H]1O the results were IEC-6 tox 90.6*, BaF3 tox 63.0*, Ba/F3 V617F tox 65.2*, KLF5 inh -7.2, APP 5UTR inh 83.8*, aSyn 5UTR inh 81.1* and IEC-6 cytotox cf 66.3*.
For CCC(C)NC(=O)CCC(=O)OC1O[C@H]2OC3(C)CC[C@H]4[C@H](C)CCC(C1C)C24OO3 (some centres not stated) the results were IEC-6 tox 34.7*, KLF5 inh 83.8*, aSyn 5UTR inh 8.6 and IEC-6 cytotox cf 22.9*.

High-throughput results deposited in PubChem BioAssay by several laboratories.
